The panel holds about 83,000 compounds, 20% with a hit somewhere; the sample as a whole holds those more often.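 Growth was measured after 48 h exposure to one concentration of compound in 96-well plates. Values under 10 count as active.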 Values without a mark were called inactive. Active and inactive are the calls of the source.
How the values were obtained:
Experiment in all cases: NCI-60 one-dose screen, 48 h (100 = growth as untreated, 0 = no growth, -100 = all killed)
Settings in all cases: 10 µM unless noted
NCI-H23 lung = system: NCI-H23 lung
NCI-H226 lung = system: NCI-H226 lung
NCI-H322M lung = system: NCI-H322M lung
HOP-62 NSCLC = system: HOP-62 NSCLC
NCI-H460 lung = system: NCI-H460 lung
HOP-92 NSCLC = system: HOP-92 NSCLC
NCI-H522 lung = system: NCI-H522 lung
A549/ATCC NSCLC = system: A549/ATCC NSCLC
786-0 renal = system: 786-0 renal
COLO 205 colon = system: COLO 205 colon
DU-145 prostate = system: DU-145 prostate
K-562 leukemia = system: K-562 leukemia
MALME-3M melanoma = system: MALME-3M melanoma
MDA-MB-231 breast = system: MDA-MB-231 breast
RXF 393 renal = system: RXF 393 renal
SF-268 CNS = system: SF-268 CNS
SF-295 CNS = system: SF-295 CNS
SF-539 CNS = system: SF-539 CNS
UACC-257 melanoma = system: UACC-257 melanoma
M14 melanoma = system: M14 melanoma

| SMILES | growth (NCI-H23 lung) | growth (NCI-H226 lung) | growth (NCI-H322M lung) | growth (HOP-62 NSCLC) | growth (NCI-H460 lung) | growth (HOP-92 NSCLC) | growth (NCI-H522 lung) | growth (A549/ATCC NSCLC) | growth (786-0 renal) | growth (COLO 205 colon) | growth (DU-145 prostate) | growth (K-562 leukemia) | growth (MALME-3M melanoma) | growth (MDA-MB-231 breast) | growth (RXF 393 renal) | growth (SF-268 CNS) | growth (SF-295 CNS) | growth (SF-539 CNS) | growth (UACC-257 melanoma) | growth (M14 melanoma) |
| --- | --- | --- | --- | --- | --- | --- | --- | --- | --- | --- | --- | --- | --- | --- | --- | --- | --- | --- | --- | --- |
| N#C/C(=C\c1ccc(-c2ccccc2)o1)c1nc(-c2ccco2)cs1 | 82.7% | 81.3% | 84.6% | 98.6% | 85% | 87.4% | 93.8% | 101% | 106% | 104% | 107% | 93.2% | 94.8% | 86.3% | 105% | 101% | 97.6% | 94.9% | 103% | 93.8% |
| Cc1csc(-c2ccc3c(c2)COC3(CCCN(C)C)c2ccc(F)cc2)c1 (stereo not given) | 88.9% | 95.8% | 77% | -64.4% (active) | -45.7% (active) | 34.3% | -38.8% (active) | 31.3% | 61.8% | -69.1% (active) | 42.8% | -19.9% (active) | -71.9% (active) | 44.3% | 43.5% | 57.2% | 73.7% | 73.9% | -57.7% (active) | -70.3% (active) |
| O=[N+]([O-])c1ccc(N/N=C(\C(=N/Nc2ccc([N+](=O)[O-])cc2[N+](=O)[O-])c2ccccc2)c2ccccc2)c([N+](=O)[O-])c1 | 104% | 93.5% | 85.6% | 89.5% | 52.1% | 92.4% | 83.4% | 51.4% | 90.5% | 43.8% | 86.4% | 97.3% | 65.6% | 94.2% | 111% | 82.6% | 94.6% | 89.2% | 95.2% | 100% |
| C=C(C)[C@@H]1CC[C@]2(C=O)CC[C@]3(C)[C@H](CC[C@@H]4[C@@]5(C)C/C(=C/c6cccnc6)C(=O)C(C)(C)[C@@H]5CC[C@]43C)[C@@H]12 | 75.6% | 91.3% | 100% | 119% | 85.7% | 83.9% | 72% | 57.1% | 101% | 95.5% | 92.1% | 32.3% | 88.1% | 93.8% | 83.2% | 85.8% | 86.9% | 96.5% | 84.5% | 78.5% |
| C=C(C)[C@@H]1CC[C@]2(C(=O)N3CCCNCC3)CC[C@]3(C)[C@H](CC[C@@H]4[C@@]5(C)CCC(=O)C(C)(C)[C@@H]5CC[C@]43C)[C@@H]12 | 98.4% | 90.7% | 102% | 92.9% | 97.7% | 48.4% | 101% | 86.2% | 94.9% | 101% | 93.6% | 78.4% | 99.3% | 88.7% | 81.9% | 84.9% | 104% | 99.9% | 98.4% | 100% |
| CCN(CC)c1ccc(/C=C/c2cc(C)c3ccccc3n2)cc1 | 64% | 61.1% | 101% | 46.7% | 43% | 82.2% | 31.3% | 53.9% | 94.6% | 24.7% | 94.2% | 25.3% | 59.4% | 42.4% | 13.2% | 82.5% | 41.5% | 48.4% | 60.5% | 38.2% |
| Clc1ccccc1-c1nc(Nc2nc3ccccc3s2)nc(C(Cl)(Cl)Cl)n1 | 76.4% | 95% | 24.6% | 40.5% | 1.36% (active) | 55.6% | 88.4% | 18% | 75.8% | 10.9% | 15.9% | 50.8% | 79.6% | 14.5% | 16.7% | 81.7% | 37.8% | 32.8% | 83.9% | 80.1% |
| CC1(C)CC[C@]2(C(=O)Nc3ccccn3)CC[C@]3(C)C(=CC[C@@H]4[C@@]5(C)C/C(=C/c6ccncc6)C(=O)C(C)(C)[C@@H]5CC[C@]43C)[C@@H]2C1 | 34.4% | 28.1% | 62.6% | 70.9% | 6.3% (active) | 43.4% | 40.1% | 26.6% | 44.2% | 2.97% (active) | 33.9% | 11% | -2.79% (active) | 48.8% | -21.5% (active) | 72.5% | 30.8% | 16.2% | 48.4% | 20.6% |
| O=C1c2ccccc2NC(c2cn(-c3ccccc3)nc2-c2cccs2)N1Cc1ccccc1 (stereo not given) | 74% | 96.3% | 85.3% | 86.9% | 94.5% | 74.1% | 72.3% | 82.8% | 73.6% | 93.5% | 97.6% | 70.7% | 109% | 77.4% | 94.5% | 78.9% | 80% | 88.5% | 103% | 80% |
| N#Cc1c(-c2ccc(O)cc2)c2c(N)nn(-c3ccccc3)c2[nH]c1=O | 98.9% | 94.5% | 103% | 100% | 110% | 96.6% | 91.3% | 117% | 107% | 122% | 109% | 107% | 105% | 97.8% | 113% | 100% | 110% | 95.7% | 109% | 99.4% |
| Fc1ccc(NCc2nnc(-c3ccc(Cl)cc3)o2)cc1 | 70.1% | 71.8% | 82.5% | 84.6% | 83.7% | 67% | 56.5% | 66.1% | 87.8% | 90% | 95.5% | 53.8% | 93.8% | 55.6% | 84.8% | 77.9% | 77.9% | 90.6% | 68.4% | 77.9% |
| C[C@H]1[C@H]2C3=CC[C@@H]4[C@@]5(C)C/C(=C/c6ccco6)C(=O)C(C)(C)[C@@H]5CC[C@@]4(C)[C@]3(C)CC[C@@]2(C(=O)N2CCOCC2)CC[C@@H]1C | 44.2% | 83.8% | 95.3% | 105% | 94.9% | 78.4% | 38% | 70.4% | 95.5% | 94.1% | 88.1% | 27.4% | 83.3% | 90.5% | 62% | 85.8% | 81.4% | 82.7% | 88.4% | 76.9% |
| O=C1/C(=C\c2ccco2)SC(=S)N1CCc1ccc(O)cc1 | 101% | 101% | 90.6% | 98.1% | 106% | 61.2% | 68.9% | 99.7% | 99.4% | 126% | 67.8% | 84.8% | 82% | 80.5% | 98.3% | 94.8% | 105% | 88.5% | 90.1% | 96% |
| Cc1ccsc1-c1ccc2c(c1)COC2(CCCN(C)C)c1ccc(F)cc1 (stereo not given) | 70.6% | 93% | 68.5% | 69.4% | 10.3% | 41.6% | 55.1% | 45.9% | 63.8% | -43.9% (active) | 60% | 1.22% (active) | -14% (active) | 51.1% | 28.2% | 65.2% | 57.1% | 67% | -10.5% (active) | -57.5% (active) |
| O=C1/C(=C\C(Cl)=C/c2ccc([N+](=O)[O-])cc2)SC(=S)N1CCc1ccc(O)cc1 | -57.9% (active) | -63.3% (active) | 2.21% (active) | 12.9% | 0.441% (active) | -3.03% (active) | 0.0131% (active) | 3.64% (active) | -46.4% (active) | -43.8% (active) | 5.69% (active) | 6.62% (active) | -64.5% (active) | 6.88% (active) | -72.5% (active) | 9.96% (active) | -31.4% (active) | -75.4% (active) | 4.06% (active) | -27.5% (active) |
